Data reported in PubChem BioAssay (Tox21).
Inconclusive results are not listed. Calls of active or inactive are those of the source. Unless noted, calls follow the shape of the dose curve; as a rule, active = well fitted curve in the direction sought with a large enough effect in the repeat runs; inconclusive = weak or mixed curves; inactive = no such curve, though single readings can be large; an effect the other way counts as inactive or inconclusive.

Legend:
[1] = qHTS assay to identify small molecule HDAC inhibitors - cell viability counter screen (AID 1259365); also: series mostly up to about 92 µM; nearly all actives have a fitted effect of over 50% in size
In short: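 Luminescence from CellTiter-Glo, developed 30min at room temperature, reports viability of wild-type HCT-116 cells treated 2hr with compounds at 37 C and 5% CO2 after overnight plating.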

[2] = qHTS assay to identify small molecule agonists of the sonic hedgehog signaling (Shh) pathway - cell viability counter screen (AID 1259366); also: nearly all actives have a fitted effect of over 50% in size
In short: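 Cytotoxicity counter screen run in the same wells as the Shh reporter assay. NIH/3T3 cells carrying a Gli1 response element–driven luciferase were treated with DMSO-dissolved compounds for 24hr, and live-cell protease activity was measured with CellTiter-Fluor.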

[3] = qHTS assay to identify small molecule antagonists of the sonic hedgehog signaling (Shh) pathway - cell viability counter screen (AID 1259367); also: nearly all actives have a fitted effect of over 55% in size
In short: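 Seed 3T3 Gli1-Luc cells at 2,000 per well; incubate 4 hr; add compound in DMSO, then conditioned medium; incubate at 37C with 5% CO2; add CellTiter-Fluor after 23 hr; read fluorescence 1 hr later.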

[4] = qHTS assay to identify small molecule agonists of the sonic hedgehog signaling (Shh) pathway (AID 1259368; calls by dose curve; also: series mostly up to about 92 µM; nearly all actives have a fitted effect of over 15% in size)
In short: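 NIH/3T3-derived 3T3Gli1-Luc cells carrying a stably integrated Gli1 response element–firefly luciferase reporter were plated, left 4 hr at 37 C, then given compounds in DMSO for 24 hr. Luminescence was read 30 min after adding luciferase reagent.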

[5] = qHTS assay to identify small molecule antagonists of the sonic hedgehog signaling (Shh) pathway (AID 1259369; calls by dose curve; also: nearly all actives have a fitted effect of over 45% in size)
In short: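 NIH/3T3-derived 3T3Gli1-Luc cells with stably integrated Gli1-Luc reporter were preincubated 4hr at 37 C, then given compounds in DMSO plus Shh conditioned medium and incubated 24hr. Firefly luciferase luminescence read after 30min reagent at room temperature.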

[6] = qHTS assay to identify small molecule agonists of the androgen receptor (AR) signaling pathway in the presence of an antagonist - cell viability counter screen (AID 1259379); also: series mostly up to about 92 µM; nearly all actives have a fitted effect of over 25% in size
In short: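 MDA-kb2 human breast carcinoma cells (stable MMTV-luciferase, AR/GR responsive) were seeded 3,000 cells/well, pre-incubated 5 hr at 37C without CO2, then given 3.0uM nilutamide and compounds at 15 concentrations for 16 hr. Viability was read by CellTiter-Fluor fluorescence.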

[7] = qHTS assay to identify small molecule agonists of the estrogen receptor beta (ER-beta) signaling pathway - cell viability counter screen (AID 1259380); also: nearly all actives have a fitted effect of over 30% in size
In short: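 ER-beta-UAS-bla HEK293T cells in medium with 2% charcoal-stripped FBS were preincubated 6 hr at 37C, dosed with compound in DMSO for 16 hr, then after the bla read, CellTiter-Glo was added for 30 min at room temperature; luminescence recorded.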

[8] = qHTS assay to identify small molecule antagonists of the estrogen receptor beta (ER-beta) signaling pathway - cell viability counter screen (AID 1259382); also: series mostly up to about 92 µM; nearly all actives have a fitted effect of over 55% in size
In short: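 ER-beta-UAS-bla HEK293T cells (2,000/well, 2% charcoal-stripped FBS) were pre-incubated 6 hr at 37C, then given compound plus 1nM final 17-beta-estradiol for 16 hr. Viability was read in the same wells by CellTiter-Glo luminescence after 30 min at room temperature.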

[9] = target: Estrogen receptor (Homo sapiens) (UniProt P03372); test: qHTS assay to identify small molecule agonists of the estrogen receptor alpha (ER-alpha) signaling pathway in the presence of an antagonist (AID 1259383; calls by dose curve; also: top concentration of the series differs between compounds; nearly all actives have a fitted effect of over 15% in size)
In short: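 VM7Luc4E2 cells (endogenous full-length ER-alpha, 4×ERE-luciferase) were precultured 5 days in phenol red-free medium with 10% charcoal-stripped FBS, given 10.0nM ICI-182,780 (final), then treated with compounds at 15 concentrations for 22hr at 37C; luminescence read with ONE-Glo.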

[10] = qHTS assay to identify small molecule agonists of the estrogen receptor alpha (ER-alpha) signaling pathway in the presence of an antagonist - cell viability counter screen (AID 1259386);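 also: series mostly up to about 92 µM; cells exposed to compounds for 22 h at 37 °C before the viability read; nearly all actives have a fitted effect of over 30% in size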
In short: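 VM7Luc4E2 cells (endogenous full-length ER-alpha, 4×ERE-luciferase) were held 5 days in phenol red-free medium with 10% charcoal-stripped FBS, plated, then given 10.0nM ICI-182,780 and compounds at 15 concentrations for 22hr at 37C; viability read by CellTiter-Fluor fluorescence.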

[11] = target: Progesterone receptor (Homo sapiens) (UniProt P06401); test: qHTS assay to identify small molecule agonists of the progesterone receptor (PR) signaling pathway (AID 1346784; calls by dose curve; also: nearly all actives have a fitted effect of over 30% in size)
In short: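 Beta-lactamase reporter read-out: after 16 hr compound treatment at 37C and a further 2 hr at room temperature with LiveBLAzer B/G FRET substrate, fluorescence was measured in PR-UAS-bla HEK 293T cells grown in 2% charcoal-stripped serum.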

[12] = qHTS assay to identify small molecule antagonists of the TGF-beta/Smad signaling pathway - cell viability counter screen (AID 1346824); also: nearly all actives have a fitted effect of over 50% in size
In short: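 SBE-bla HEK 293T cells, incubated overnight, then compound plus 0.25 ng/mL TGF-beta1 (stock added) for 5 hr at 37 C. Viability was read in the same wells by CellTiter-Glo luminescence after 30 min at room temperature.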

[13] = target: Estrogen receptor beta (Homo sapiens) (UniProt Q92731); test: qHTS assay to identify small molecule antagonists of the estrogen receptor beta (ER-beta) signaling pathway (AID 1259378; active = well fitted inhibition curve with a large enough effect in the signal ratio in the repeat runs, not every such curve was filed as active; the % refers to the signal ratio)
In short: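 ER-beta-UAS-bla HEK293T cells in 2% charcoal-stripped FBS medium treated with compound plus 1nM final 17-beta-estradiol for 16 hr at 37C. Beta-lactamase reporter read by FRET substrate fluorescence after 2 hours at room temperature.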

[14] = target: Progesterone receptor (Homo sapiens) (UniProt P06401); test: qHTS assay to identify small molecule antagonists of the progesterone receptor (PR) signaling pathway (AID 1346795; active = well fitted inhibition curve with a large enough effect in the signal ratio in the repeat runs, not every such curve was filed as active; the % refers to the signal ratio)
In short: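 Read-out is fluorescence from the LiveBLAzer B/G FRET substrate, cleaved by a UAS-controlled beta-lactamase in PR-UAS-bla HEK293T cells after 16 hr exposure to compound plus 1 nM promegestone (final), followed by 2 hr at room temperature.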

[15] = qHTS assay to identify small molecule antagonists of the progesterone receptor (PR) signaling pathway - cell viability counter screen (AID 1346798);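 also: HEK293T PR-UAS-bla cells stimulated with the agonist R5020; series mostly up to about 92 µM; nearly all actives have a fitted effect of over 50% in size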
In short: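 HEK293T PR-UAS-bla, 2% charcoal-stripped FBS; 4 hr pre-plate; cpd + R5020, 16 h 37C; LiveBLAzer read first; then CellTiter-Glo 30 min RT, luminescence.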

[16] = qHTS assay to identify small molecule agonists of the progesterone receptor (PR) signaling pathway - cell viability counter screen (AID 1346799; calls by dose curve; also: nearly all actives have a fitted effect of over 45% in size)
In short: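 Luminescence from CellTiter-Glo, added after the beta-lactamase FRET read in the same wells, gave cytotoxicity in PR-UAS-bla HEK293T cells treated with compounds for 16 hr at 37C.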

[17] = qHTS assay to identify small molecule agonists or antagonists of the thyroid stimulating hormone receptor (TSHR) signaling pathway - wild type cell line counter screen (AID 1259384; calls by dose curve)
In short: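 Wild-type Hek293 cells, 800/well, 18 h at 37C, then compound with Ro20-1724 for 30 min RT. cAMP by HTRF (cAMP-d2/anti-cAMP cryptate), 1 h RT, fluorescence read. 15 concentrations, triplicates.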

[18] = target: Thyrotropin receptor (Homo sapiens) (UniProt P16473); test: qHTS assay to identify small molecule antagonists of the thyroid stimulating hormone receptor (TSHR) signaling pathway (AID 1259385; calls by dose curve; also: nearly all actives have a fitted effect of over 20% in size)
In short: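 TSHR-HEK293 cells (800/well) plated 18 h, then compounds with Ro20-1724 and TSH at 1.5 ng/mL final, 30 min at room temperature. cAMP quantified by HTRF (cAMP-d2/anti-cAMP-cryptate, 1 h); 15 concentrations in triplicate.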

[19] = target: Androgen receptor (Homo sapiens) (UniProt P10275); test: qHTS assay to identify small molecule agonists of the androgen receptor (AR) signaling pathway in the presence of an antagonist (AID 1259381; calls by dose curve; also: nearly all actives have a fitted effect of over 15% in size)
In short: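 MDA-kb2 human breast carcinoma cells carrying an MMTV-luciferase reporter (AR- and GR-responsive) were treated with compounds at 15 concentrations plus 3.0uM final nilutamide for 16hr at 37C without CO2; luminescence was read after ONE-Glo addition.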

[20] = target: Estrogen receptor beta (Homo sapiens) (UniProt Q92731); test: qHTS assay to identify small molecule agonists of the estrogen receptor beta (ER-beta) signaling pathway (AID 1259377; active = well fitted activation curve with a large enough effect in the signal ratio in the repeat runs, not every such curve was filed as active; the % refers to the signal ratio)
In short: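 HEK293T ER-beta-UAS-bla; 2% charcoal-stripped FBS; cells pre-incubated 6 hr, compound 16 hr, 37C/5% CO2; LiveBLAzer B/G FRET substrate 2 h RT; fluorescence intensity read.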

Measured: Potency

Sequence of Estrogen receptor (Homo sapiens) (P03372 whole entry, looked up): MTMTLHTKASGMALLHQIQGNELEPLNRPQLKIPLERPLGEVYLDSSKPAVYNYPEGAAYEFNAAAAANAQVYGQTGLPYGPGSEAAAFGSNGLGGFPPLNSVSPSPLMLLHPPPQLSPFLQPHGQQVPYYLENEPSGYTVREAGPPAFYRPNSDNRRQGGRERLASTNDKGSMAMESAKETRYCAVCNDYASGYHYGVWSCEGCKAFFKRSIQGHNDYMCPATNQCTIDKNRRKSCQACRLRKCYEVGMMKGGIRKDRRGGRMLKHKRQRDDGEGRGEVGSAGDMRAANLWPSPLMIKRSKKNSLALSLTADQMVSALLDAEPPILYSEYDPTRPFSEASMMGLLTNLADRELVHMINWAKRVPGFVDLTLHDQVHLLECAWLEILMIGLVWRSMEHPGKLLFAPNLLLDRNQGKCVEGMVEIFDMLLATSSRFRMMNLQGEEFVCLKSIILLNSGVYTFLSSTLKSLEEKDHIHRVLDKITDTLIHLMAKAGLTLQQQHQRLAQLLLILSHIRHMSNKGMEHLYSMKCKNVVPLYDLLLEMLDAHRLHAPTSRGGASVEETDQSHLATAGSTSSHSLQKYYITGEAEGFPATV
Sequence of Progesterone receptor (Homo sapiens) (P06401 whole entry, looked up): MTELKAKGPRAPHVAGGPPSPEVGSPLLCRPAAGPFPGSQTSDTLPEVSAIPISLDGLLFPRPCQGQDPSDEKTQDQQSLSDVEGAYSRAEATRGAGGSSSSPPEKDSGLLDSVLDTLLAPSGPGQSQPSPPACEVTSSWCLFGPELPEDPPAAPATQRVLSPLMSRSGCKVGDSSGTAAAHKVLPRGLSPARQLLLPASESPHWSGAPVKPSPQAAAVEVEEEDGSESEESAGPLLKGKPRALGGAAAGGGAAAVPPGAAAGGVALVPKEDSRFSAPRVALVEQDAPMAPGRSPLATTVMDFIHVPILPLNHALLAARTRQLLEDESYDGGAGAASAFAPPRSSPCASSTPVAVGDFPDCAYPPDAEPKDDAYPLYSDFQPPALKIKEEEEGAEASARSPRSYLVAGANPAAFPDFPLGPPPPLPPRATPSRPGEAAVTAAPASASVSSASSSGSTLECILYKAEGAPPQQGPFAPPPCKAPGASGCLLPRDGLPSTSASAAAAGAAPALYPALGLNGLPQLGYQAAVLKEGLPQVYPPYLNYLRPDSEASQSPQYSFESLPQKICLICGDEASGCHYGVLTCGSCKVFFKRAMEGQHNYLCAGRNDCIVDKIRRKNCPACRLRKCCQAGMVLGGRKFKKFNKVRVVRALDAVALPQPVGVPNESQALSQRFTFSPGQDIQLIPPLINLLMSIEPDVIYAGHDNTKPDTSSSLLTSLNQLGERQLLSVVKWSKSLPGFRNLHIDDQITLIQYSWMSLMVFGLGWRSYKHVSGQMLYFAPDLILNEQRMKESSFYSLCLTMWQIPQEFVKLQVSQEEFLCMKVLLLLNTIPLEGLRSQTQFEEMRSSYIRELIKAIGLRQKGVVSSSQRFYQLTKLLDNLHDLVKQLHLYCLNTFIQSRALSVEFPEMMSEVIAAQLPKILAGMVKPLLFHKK
Sequence of Androgen receptor (Homo sapiens) (P10275 whole entry, looked up): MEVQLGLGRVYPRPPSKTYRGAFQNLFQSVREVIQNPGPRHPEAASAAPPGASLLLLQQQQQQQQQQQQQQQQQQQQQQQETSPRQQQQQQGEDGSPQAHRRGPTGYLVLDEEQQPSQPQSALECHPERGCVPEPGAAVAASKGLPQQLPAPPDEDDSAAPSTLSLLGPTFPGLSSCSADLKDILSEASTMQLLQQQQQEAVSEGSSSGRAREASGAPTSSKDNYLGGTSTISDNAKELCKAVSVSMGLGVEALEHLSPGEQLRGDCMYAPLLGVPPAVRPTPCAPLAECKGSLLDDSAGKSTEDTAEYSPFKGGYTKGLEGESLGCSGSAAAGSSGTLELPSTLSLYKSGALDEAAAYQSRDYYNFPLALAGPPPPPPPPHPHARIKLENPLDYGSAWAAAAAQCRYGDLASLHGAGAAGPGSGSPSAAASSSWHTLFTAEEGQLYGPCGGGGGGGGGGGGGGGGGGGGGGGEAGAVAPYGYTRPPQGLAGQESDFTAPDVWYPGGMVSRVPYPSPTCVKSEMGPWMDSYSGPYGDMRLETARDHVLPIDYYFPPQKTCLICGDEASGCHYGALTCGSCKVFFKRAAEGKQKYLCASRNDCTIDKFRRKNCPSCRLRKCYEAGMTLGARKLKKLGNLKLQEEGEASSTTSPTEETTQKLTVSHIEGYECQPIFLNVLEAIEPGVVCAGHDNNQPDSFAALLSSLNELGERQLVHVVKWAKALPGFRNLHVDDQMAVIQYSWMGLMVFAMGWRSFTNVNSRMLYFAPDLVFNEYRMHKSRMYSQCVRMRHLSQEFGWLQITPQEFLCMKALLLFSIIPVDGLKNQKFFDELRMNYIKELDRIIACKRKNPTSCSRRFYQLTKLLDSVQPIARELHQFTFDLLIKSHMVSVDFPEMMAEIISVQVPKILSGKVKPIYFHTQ
Sequence of Thyrotropin receptor (Homo sapiens) (P16473 whole entry, looked up): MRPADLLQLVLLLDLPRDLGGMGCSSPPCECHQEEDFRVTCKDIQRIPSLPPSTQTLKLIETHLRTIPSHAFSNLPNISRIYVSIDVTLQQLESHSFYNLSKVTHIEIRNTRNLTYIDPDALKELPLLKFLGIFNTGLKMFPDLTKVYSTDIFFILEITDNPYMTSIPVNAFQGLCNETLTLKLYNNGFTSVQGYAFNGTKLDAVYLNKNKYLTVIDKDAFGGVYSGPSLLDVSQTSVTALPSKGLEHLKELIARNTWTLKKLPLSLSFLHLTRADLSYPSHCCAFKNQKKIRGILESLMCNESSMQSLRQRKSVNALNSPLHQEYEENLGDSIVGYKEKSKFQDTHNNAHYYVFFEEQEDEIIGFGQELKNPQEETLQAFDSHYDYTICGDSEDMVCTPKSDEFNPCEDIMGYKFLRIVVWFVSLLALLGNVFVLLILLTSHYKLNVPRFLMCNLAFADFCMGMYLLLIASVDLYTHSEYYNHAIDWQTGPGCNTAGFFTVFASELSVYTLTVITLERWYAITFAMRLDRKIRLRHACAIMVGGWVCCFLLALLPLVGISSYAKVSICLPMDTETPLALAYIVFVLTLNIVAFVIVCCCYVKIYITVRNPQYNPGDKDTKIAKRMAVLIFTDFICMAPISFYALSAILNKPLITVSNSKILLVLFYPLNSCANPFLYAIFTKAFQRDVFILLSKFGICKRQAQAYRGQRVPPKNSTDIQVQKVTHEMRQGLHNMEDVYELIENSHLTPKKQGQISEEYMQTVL
Sequence of Estrogen receptor beta (Homo sapiens) (Q92731 whole entry, looked up): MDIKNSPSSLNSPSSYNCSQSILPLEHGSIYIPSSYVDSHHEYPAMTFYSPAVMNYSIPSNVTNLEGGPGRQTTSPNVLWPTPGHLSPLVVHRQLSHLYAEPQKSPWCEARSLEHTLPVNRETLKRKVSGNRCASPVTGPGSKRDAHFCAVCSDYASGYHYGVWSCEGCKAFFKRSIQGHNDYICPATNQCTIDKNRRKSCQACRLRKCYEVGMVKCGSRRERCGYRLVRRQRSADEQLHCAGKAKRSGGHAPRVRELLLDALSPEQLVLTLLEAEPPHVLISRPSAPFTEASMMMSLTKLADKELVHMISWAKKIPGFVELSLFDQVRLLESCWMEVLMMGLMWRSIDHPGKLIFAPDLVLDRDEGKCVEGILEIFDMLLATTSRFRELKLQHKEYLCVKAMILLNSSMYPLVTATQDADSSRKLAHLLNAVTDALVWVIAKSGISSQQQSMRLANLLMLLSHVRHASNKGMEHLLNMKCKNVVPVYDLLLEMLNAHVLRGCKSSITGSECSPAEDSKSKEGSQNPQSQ

C[Si](C)(C)O[Si](O)(O)O
not listed: [13] | [14] | [15] | [16] | [17] | [18] | [19] | [20]
inactive: all other assays above

Cc1cc2c(cc1CC(=O)c1sccc1S(=O)(=O)Nc1onc(C)c1Cl)OCO2
not listed: [7] | [11] | [17] | [18] | [19] | [20]
inactive: all other assays above

CCN1CCN(C(=O)N[C@@H](C(=O)N[C@@H]2C(=O)N3C(C(=O)O)=C(CSc4nnnn4C)CS[C@H]23)c2ccc(O)cc2)C(=O)C1=O
not listed: [7] | [11] | [12] | [14] | [16] | [19] | [20]
inactive: all other assays above

CC(C)(C)OC=O
not listed: [7] | [9] | [14] | [15] | [16] | [19] | [20]
inactive: all other assays above

C[C@]12C=CC(=O)C=C1[C@@H](F)C[C@@H]1[C@@H]2[C@@H](O)C[C@@]2(C)[C@H]1CC[C@]2(O)C(=O)CO
not listed: [11] | [13] | [14] | [19] | [20]
inactive: all other assays above

CC(=O)OC/C=C(/C)CCC=C(C)C
not listed: [13] | [16] | [19] | [20]
inactive: all other assays above

O=C(O)COc1ccc2ccccc2c1
not listed: [7] | [17] | [18] | [19] | [20]
inactive: all other assays above

O=C(OOC(=O)c1ccccc1)c1ccccc1
not listed: [13] | [19] | [20]
inactive: all other assays above

CC(O)CCCCn1c(=O)c2c(ncn2C)n(C)c1=O (stereo not given)
not listed: [11] | [13] | [14] | [19] | [20]
inactive: all other assays above

CCN(CC)CC
not listed: [13] | [19] | [20]
inactive: all other assays above

CCCCC(CC)COC(=O)CC#N (stereo not given)
not listed: [7] | [15] | [19] | [20]
inactive: all other assays above

Cc1ccccc1C#N
not listed: [13] | [19] | [20]
inactive: all other assays above

CCCC[O][Al]([O]CCCC)[O]CCCC
not listed: [9] | [13] | [19] | [20]
inactive: all other assays above

CNCCc1ccccn1
not listed: [9] | [13] | [14] | [19] | [20]
inactive: all other assays above

CC1(C)C(=O)C(C)(C)C1=O
not listed: [9] | [13] | [16] | [17] | [18] | [20]
inactive: all other assays above

O=C(O)Cc1ccccc1Oc1ccc(Cl)cc1Cl
not listed: [13] | [19] | [20]
inactive: all other assays above

CC(=O)/C=C/C=C1/C2CCC(C2)C1(C)C (stereo not given)
not listed: [13] | [20]
inactive: all other assays above

Cc1ccc(Br)cc1
not listed: [11] | [13] | [19] | [20]
inactive: all other assays above

CC(C)(C)OC(=O)c1ccccc1C(=O)O
not listed: [11] | [13] | [15] | [16] | [19] | [20]
inactive: all other assays above

Nc1cc(S(=O)(=O)O)ccc1O
not listed: [13] | [14] | [16] | [20]
inactive: all other assays above

CCCc1ccc(O)c(OC)c1
not listed: [11] | [13] | [14] | [19] | [20]
inactive: all other assays above

N=C(N)N
not listed: [9] | [12] | [13] | [16] | [19] | [20]
inactive: all other assays above

O=Cc1ccc(C(=O)O)cc1
not listed: [13] | [14] | [19] | [20]
inactive: all other assays above

CC(=O)Oc1ccc(C(C)=O)cc1
not listed: [13] | [14] | [15] | [19] | [20]
inactive: all other assays above

C=CCN1CCc2nc(N)sc2CC1
not listed: [9] | [13] | [16] | [20]
inactive: all other assays above

COC(=O)c1ccc(NC(C)=O)cc1OC
not listed: [13] | [16] | [20]
inactive: all other assays above

C=C(C)C(=O)OCCOC1CC2CC1C1C=CCC21 (stereo not given)
not listed: [7] | [9] | [12] | [18] | [19] | [20]
inactive: all other assays above

CO/N=C(\C(=O)O)c1csc(NC(=O)CCl)n1
not listed: [13] | [14] | [17] | [18] | [19] | [20]
inactive: all other assays above

CC(=O)Nc1ccc(OCCOCCOc2ccc(NC(C)=O)cc2)cc1
not listed: [13] | [19] | [20]
inactive: all other assays above

CC(C)(O)c1ccc(C(C)(C)O)cc1
not listed: [13] | [19] | [20]
inactive: all other assays above

CC(C)(O)CCCC1=CCC(C=O)CC1 (stereo not given)
not listed: [13] | [19] | [20]
inactive: all other assays above

CCCCCCCOC(C)=O
not listed: [13] | [14] | [19] | [20]
inactive: all other assays above

CC12CCCC=C1C(=O)OC2=O (stereo not given)
not listed: [7] | [9] | [13] | [20]
inactive: all other assays above

CCNC(=O)C(C)OC(=O)Nc1ccccc1 (stereo not given)
not listed: [5] | [11] | [14] | [15] | [19]
inactive: all other assays above
